# Laboratory results taken from publication PMC7862700, “An all-to-all approach to the identification of sequence-specific readers for epigenetic DNA modifications on cytosine”.
# Legend:
# Experiment in all cases: DAPPL (digital affinity profiling via proximity ligation, sequencing); 10 mM Tris-HCl pH 7.5, 50 mM NaCl, 1 mM DTT, 4% glycerol, room temperature, 30 min; GST-TFs on glutathione beads, 16-mer random dsDNA library, 0.1% formaldehyde crosslink after washing; high values mean tight binding
# FLI1 = molecular target: T1, FLI1 (Homo sapiens, UniProt Q01543 1-452); details: protein: recombinant; tags: N-terminal GST; dsDNA, one strand shown
# T1 sequence: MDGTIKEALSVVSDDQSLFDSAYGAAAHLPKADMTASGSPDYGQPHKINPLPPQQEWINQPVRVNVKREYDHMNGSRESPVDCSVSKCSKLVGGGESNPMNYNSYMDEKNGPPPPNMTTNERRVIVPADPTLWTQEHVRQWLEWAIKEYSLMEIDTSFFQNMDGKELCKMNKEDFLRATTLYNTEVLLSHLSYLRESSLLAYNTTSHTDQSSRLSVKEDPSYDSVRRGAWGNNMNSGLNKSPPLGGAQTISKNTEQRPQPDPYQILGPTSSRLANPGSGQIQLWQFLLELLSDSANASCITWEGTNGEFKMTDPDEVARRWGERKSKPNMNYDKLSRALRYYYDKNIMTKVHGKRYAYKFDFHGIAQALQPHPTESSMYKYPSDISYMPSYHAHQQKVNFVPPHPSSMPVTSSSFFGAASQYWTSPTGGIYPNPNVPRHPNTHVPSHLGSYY
# Outline: (§1)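 A tag-only sample was pooled with DNA-barcoded human transcription factors that had been expressed in yeast as GST fusions and captured on glutathione beads. The pools were incubated for 30 min at room temperature with 200 nmole of a random double-stranded 16-mer DNA library in Tris/NaCl/DTT/glycerol buffer, then washed, crosslinked with 0.1% formaldehyde, proximity-ligated (BsaI/T4 ligase, 1 h, 37 °C), PCR-amplified and sequenced on an Illumina NextSeq500. Binding signal is each hexamer's read frequency for a factor divided by its frequency for the tag-only sample.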
# ELK1 = molecular target: T2, ELK1 (Homo sapiens, UniProt P19419 1-428); details: protein: recombinant; tags: N-terminal GST; dsDNA, one strand shown
# T2 sequence: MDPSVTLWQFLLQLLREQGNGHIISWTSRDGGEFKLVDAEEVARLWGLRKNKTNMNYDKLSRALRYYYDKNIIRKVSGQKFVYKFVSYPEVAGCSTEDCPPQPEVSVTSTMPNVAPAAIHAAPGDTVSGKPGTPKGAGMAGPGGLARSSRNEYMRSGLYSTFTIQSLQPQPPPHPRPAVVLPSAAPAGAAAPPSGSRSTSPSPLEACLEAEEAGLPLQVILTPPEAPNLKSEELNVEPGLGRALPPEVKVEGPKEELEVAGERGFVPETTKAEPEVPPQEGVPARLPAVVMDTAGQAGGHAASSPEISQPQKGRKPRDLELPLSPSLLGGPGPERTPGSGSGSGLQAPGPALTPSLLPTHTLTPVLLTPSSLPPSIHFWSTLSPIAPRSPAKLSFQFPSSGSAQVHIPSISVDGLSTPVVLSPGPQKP
# Outline: as §1
# GABPA = molecular target: T3, GABPA (Homo sapiens, UniProt Q06546 1-454); details: protein: recombinant; tags: N-terminal GST; dsDNA, one strand shown
# T3 sequence: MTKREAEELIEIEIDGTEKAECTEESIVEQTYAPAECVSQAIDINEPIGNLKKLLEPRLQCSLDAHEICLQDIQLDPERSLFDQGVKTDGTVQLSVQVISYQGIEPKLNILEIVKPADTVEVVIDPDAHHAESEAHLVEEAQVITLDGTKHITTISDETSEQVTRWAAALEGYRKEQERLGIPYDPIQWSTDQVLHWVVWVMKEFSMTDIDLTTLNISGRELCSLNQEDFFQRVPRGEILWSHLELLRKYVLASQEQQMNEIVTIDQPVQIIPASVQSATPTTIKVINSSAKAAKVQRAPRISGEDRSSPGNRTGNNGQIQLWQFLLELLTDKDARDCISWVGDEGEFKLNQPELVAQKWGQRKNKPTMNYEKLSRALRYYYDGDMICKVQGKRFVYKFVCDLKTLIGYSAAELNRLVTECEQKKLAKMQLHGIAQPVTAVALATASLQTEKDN
# Outline: as §1
# ERG = molecular target: T4, ERG (Homo sapiens, UniProt P11308 1-479); details: protein: recombinant; tags: N-terminal GST; dsDNA, one strand shown
# T4 sequence: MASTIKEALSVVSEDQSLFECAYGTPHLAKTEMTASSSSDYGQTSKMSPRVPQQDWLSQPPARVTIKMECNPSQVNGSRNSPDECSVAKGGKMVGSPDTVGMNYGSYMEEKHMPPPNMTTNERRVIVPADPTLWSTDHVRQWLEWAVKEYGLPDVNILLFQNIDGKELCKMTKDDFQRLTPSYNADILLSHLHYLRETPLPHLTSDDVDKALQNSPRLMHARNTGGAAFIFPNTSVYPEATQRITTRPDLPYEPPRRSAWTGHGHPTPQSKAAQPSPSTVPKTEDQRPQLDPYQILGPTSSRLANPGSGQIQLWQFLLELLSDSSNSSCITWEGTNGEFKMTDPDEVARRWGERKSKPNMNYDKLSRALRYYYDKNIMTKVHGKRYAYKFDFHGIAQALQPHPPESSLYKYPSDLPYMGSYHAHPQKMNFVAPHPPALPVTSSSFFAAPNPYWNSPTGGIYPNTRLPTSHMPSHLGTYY
# Outline: as §1
# ELF1 = ELF1 (Homo sapiens, UniProt P32519 1-619); details: protein: recombinant; tags: N-terminal GST; dsDNA, one strand shown
# Outline: as §1
# EHF = molecular target: T5, EHF (Homo sapiens, UniProt Q9NZC4 1-300); details: protein: recombinant; tags: N-terminal GST; dsDNA, one strand shown
# T5 sequence: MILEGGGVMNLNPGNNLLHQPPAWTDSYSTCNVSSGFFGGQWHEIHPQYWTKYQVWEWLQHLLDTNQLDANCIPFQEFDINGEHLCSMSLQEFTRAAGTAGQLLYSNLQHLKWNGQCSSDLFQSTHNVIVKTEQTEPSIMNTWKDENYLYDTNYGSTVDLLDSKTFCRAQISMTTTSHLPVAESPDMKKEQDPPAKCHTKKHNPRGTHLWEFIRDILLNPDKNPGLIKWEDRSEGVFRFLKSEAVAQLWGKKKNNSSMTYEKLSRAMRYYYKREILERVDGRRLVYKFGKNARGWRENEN
# Outline: as §1
# SPI1 = SPI1 (Homo sapiens, UniProt P17947 1-270); details: protein: recombinant; tags: N-terminal GST; dsDNA, one strand shown
# Outline: as §1
# SPIB = SPIB (Homo sapiens, UniProt Q01892 1-262); details: protein: recombinant; tags: N-terminal GST; dsDNA, one strand shown
# Outline: as §1
# ELK3 = molecular target: T6, ELK3 (Homo sapiens, UniProt P41970 1-407); details: protein: recombinant; tags: N-terminal GST; dsDNA, one strand shown
# T6 sequence: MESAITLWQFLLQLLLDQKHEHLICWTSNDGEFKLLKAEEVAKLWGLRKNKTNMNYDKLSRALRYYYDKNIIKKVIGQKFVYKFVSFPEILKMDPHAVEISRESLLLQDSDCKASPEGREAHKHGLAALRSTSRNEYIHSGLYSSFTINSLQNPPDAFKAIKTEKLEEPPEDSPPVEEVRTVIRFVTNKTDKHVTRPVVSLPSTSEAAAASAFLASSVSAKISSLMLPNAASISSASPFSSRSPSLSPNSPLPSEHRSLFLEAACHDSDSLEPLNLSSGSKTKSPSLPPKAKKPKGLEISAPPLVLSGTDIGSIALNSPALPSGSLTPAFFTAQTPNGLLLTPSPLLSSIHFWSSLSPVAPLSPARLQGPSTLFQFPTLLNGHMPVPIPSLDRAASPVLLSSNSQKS
# Outline: as §1
# FEV = molecular target: T7, FEV (Homo sapiens, UniProt Q99581 1-238); details: protein: recombinant; tags: N-terminal GST; dsDNA, one strand shown
# T7 sequence: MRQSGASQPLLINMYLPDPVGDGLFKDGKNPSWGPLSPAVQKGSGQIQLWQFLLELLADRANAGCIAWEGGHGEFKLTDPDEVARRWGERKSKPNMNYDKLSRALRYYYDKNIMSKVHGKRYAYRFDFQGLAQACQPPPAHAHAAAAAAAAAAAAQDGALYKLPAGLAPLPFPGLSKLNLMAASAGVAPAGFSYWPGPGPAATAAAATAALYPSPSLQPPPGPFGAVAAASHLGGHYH
# Outline: as §1
# ETV5 = ETV5 (Homo sapiens, UniProt P41161 1-510); details: protein: recombinant; tags: N-terminal GST; dsDNA, one strand shown
# Outline: as §1
# HSF1 = HSF1 (Homo sapiens, UniProt Q00613 1-529); details: protein: recombinant; tags: N-terminal GST; chain copies: 3; dsDNA, one strand shown
# Outline: as §1
# SPIC = molecular target: T8, SPIC (Homo sapiens, UniProt Q8N5J4 1-248); details: protein: recombinant; tags: N-terminal GST; dsDNA, one strand shown
# T8 sequence: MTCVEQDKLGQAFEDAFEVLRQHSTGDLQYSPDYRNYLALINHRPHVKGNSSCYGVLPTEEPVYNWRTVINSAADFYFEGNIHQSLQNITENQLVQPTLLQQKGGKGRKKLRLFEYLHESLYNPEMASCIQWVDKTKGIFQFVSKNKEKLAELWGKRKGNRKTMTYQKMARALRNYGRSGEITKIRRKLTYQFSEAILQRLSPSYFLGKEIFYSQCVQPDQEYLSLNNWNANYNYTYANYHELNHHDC
# Outline: as §1
# ELF4 = ELF4 (Homo sapiens, UniProt Q99607 1-663); details: protein: recombinant; tags: N-terminal GST; dsDNA, one strand shown
# Outline: as §1
# ELK4 = molecular target: T9, ELK4 (Homo sapiens, UniProt P28324-2 1-405); details: protein: recombinant; tags: N-terminal GST; dsDNA, one strand shown
# T9 sequence: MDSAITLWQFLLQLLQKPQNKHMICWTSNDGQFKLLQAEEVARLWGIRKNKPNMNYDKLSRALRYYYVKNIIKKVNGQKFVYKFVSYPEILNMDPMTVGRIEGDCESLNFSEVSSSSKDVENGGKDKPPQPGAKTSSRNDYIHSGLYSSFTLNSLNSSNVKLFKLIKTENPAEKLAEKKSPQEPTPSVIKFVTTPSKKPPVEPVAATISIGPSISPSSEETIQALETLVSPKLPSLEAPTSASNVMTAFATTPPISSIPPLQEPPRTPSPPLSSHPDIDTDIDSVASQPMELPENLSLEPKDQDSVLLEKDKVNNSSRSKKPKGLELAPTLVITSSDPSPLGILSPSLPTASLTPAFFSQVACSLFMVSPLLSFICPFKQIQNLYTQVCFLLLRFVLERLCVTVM
# Outline: as §1
# ETV2 = molecular target: T10, ETV2 (Homo sapiens, UniProt O00321 1-342); details: protein: recombinant; tags: N-terminal GST; dsDNA, one strand shown
# T10 sequence: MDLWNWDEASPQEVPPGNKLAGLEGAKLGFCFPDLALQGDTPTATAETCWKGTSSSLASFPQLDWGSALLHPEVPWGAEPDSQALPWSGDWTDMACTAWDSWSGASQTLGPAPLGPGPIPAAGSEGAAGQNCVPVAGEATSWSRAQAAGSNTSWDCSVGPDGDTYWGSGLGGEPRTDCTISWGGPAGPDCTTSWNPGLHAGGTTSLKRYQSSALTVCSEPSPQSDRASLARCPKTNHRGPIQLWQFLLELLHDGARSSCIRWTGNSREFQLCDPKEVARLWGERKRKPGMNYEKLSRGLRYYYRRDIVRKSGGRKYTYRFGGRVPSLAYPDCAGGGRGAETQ
# Outline: as §1
# ELF3 = molecular target: T11, ELF3 (Homo sapiens, UniProt P78545 1-371); details: protein: recombinant; tags: N-terminal GST; dsDNA, one strand shown
# T11 sequence: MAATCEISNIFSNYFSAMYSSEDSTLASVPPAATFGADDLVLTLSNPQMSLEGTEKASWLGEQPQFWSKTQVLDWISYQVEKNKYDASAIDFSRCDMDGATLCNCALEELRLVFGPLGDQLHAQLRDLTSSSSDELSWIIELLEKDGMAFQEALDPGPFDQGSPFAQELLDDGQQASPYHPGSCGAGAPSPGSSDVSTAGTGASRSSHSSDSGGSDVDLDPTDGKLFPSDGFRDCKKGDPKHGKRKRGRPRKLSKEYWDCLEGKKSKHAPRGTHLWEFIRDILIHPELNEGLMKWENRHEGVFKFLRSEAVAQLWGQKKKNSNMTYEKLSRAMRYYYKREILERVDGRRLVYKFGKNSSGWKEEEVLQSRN
# Outline: as §1
# CRX = CRX (Homo sapiens, UniProt O43186 1-299); details: protein: recombinant; tags: N-terminal GST; dsDNA, one strand shown
# Outline: as §1
# ETV1 = ETV1 (Homo sapiens, UniProt P50549 1-477); details: protein: recombinant; tags: N-terminal GST; dsDNA, one strand shown
# Outline: as §1
# Sequence of ELF4 (Q99607 whole entry): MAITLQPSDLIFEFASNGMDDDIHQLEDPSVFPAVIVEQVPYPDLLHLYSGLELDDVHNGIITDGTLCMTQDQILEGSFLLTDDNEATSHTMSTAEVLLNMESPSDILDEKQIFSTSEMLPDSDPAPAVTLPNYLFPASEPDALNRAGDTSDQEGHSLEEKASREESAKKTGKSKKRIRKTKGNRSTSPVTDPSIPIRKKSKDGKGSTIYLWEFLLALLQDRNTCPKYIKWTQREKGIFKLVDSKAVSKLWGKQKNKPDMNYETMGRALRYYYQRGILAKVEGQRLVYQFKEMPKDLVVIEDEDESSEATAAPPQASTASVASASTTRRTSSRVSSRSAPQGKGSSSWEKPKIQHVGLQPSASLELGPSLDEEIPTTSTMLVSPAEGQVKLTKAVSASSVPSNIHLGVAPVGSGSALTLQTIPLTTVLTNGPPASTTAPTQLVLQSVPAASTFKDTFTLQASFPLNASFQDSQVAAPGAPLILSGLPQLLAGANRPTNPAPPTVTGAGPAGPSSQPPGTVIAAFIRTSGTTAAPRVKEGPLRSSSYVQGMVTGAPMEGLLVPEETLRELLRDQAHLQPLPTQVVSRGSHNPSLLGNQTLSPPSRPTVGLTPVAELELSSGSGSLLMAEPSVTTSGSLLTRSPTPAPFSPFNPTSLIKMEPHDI
# Sequence of ELF1 (P32519 whole entry): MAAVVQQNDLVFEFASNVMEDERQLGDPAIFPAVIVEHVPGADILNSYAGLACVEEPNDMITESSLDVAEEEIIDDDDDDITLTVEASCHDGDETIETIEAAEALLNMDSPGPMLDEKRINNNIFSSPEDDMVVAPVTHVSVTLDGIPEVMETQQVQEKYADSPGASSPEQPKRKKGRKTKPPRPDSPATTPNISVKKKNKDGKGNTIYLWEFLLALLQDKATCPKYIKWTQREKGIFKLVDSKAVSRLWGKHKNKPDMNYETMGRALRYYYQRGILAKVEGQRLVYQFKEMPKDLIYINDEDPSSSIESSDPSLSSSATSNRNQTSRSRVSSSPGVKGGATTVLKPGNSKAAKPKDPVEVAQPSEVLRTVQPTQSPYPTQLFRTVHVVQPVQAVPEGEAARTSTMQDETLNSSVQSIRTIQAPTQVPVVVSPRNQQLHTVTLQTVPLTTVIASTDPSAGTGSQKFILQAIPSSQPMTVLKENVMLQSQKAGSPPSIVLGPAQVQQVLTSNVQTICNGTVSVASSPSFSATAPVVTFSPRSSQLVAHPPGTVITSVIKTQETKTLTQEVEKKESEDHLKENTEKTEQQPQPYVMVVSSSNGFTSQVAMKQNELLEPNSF
# Sequence of CRX (O43186 whole entry): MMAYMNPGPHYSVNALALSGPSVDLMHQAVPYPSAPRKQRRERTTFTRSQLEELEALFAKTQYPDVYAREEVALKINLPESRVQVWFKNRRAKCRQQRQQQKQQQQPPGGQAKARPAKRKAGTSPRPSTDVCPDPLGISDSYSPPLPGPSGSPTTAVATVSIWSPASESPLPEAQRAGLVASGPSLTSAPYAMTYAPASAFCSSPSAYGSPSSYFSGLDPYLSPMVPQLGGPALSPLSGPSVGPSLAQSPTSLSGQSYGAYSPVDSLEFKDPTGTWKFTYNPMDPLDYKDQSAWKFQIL
# Sequence of ETV5 (P41161 whole entry): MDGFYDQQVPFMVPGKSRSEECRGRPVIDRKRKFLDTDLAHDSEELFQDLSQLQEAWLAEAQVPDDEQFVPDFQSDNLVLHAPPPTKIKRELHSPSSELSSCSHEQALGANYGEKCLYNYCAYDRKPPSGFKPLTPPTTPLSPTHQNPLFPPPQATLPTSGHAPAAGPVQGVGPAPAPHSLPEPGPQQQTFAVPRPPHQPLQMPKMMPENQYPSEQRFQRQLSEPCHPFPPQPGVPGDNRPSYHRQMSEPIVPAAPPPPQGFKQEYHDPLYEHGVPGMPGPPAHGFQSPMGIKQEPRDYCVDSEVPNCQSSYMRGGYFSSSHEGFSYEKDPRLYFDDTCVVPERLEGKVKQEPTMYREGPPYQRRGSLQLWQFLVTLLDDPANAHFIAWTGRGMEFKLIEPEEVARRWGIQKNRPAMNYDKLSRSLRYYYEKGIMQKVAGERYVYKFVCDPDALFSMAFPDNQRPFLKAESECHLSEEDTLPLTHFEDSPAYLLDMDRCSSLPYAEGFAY
# Sequence of HSF1 (Q00613 whole entry): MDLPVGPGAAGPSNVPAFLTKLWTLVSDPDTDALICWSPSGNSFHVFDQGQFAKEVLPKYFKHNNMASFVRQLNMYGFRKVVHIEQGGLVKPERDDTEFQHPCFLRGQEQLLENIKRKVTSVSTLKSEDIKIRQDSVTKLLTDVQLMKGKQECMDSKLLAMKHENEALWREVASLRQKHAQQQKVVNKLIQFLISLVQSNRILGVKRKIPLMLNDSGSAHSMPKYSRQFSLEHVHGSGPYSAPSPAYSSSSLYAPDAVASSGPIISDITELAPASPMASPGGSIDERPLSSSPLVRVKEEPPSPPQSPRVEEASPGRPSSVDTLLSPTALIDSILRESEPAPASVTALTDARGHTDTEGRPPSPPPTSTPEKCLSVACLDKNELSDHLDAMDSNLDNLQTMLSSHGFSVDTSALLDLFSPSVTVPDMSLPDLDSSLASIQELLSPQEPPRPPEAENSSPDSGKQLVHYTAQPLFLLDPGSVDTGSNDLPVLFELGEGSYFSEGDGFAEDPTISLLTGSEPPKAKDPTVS
# Sequence of SPIB (Q01892 whole entry): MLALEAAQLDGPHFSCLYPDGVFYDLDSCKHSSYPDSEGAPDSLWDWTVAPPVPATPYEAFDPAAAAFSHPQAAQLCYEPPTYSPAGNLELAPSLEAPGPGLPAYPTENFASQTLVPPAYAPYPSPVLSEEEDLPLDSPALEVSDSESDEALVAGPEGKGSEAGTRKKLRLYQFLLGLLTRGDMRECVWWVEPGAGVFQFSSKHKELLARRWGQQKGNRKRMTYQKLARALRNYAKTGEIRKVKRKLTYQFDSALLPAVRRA
# Sequence of ETV1 (P50549 whole entry): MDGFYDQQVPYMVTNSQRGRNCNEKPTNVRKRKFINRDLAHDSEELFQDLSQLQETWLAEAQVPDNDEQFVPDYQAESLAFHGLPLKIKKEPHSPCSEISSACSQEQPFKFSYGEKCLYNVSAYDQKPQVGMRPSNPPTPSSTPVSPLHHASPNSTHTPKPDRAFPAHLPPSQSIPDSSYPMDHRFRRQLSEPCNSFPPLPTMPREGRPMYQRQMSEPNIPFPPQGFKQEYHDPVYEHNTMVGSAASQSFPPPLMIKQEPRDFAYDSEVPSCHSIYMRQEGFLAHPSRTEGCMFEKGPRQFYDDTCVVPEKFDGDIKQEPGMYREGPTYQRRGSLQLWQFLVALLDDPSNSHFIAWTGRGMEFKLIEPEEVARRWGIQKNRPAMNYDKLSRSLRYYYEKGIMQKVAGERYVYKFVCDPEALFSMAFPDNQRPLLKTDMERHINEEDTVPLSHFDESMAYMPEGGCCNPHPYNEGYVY
sequence,measurement,setting,value
ACGATT,binding signal,FLI1,"1.44 fold enrichment (6-mer frequency, TF over GST control)"
same,binding signal,ELK1,"1.31 fold enrichment (6-mer frequency, TF over GST control)"
same,binding signal,GABPA,"1.29 fold enrichment (6-mer frequency, TF over GST control)"
same,binding signal,ERG,"1.34 fold enrichment (6-mer frequency, TF over GST control)"
same,binding signal,ELF1,"1.32 fold enrichment (6-mer frequency, TF over GST control)"
same,binding signal,EHF,"1.32 fold enrichment (6-mer frequency, TF over GST control)"
same,binding signal,SPI1,"1.31 fold enrichment (6-mer frequency, TF over GST control)"
same,binding signal,SPIB,"1.3 fold enrichment (6-mer frequency, TF over GST control)"
same,binding signal,ELK3,"1.38 fold enrichment (6-mer frequency, TF over GST control)"
same,binding signal,FEV,"1.28 fold enrichment (6-mer frequency, TF over GST control)"
same,binding signal,ETV5,"1.36 fold enrichment (6-mer frequency, TF over GST control)"
same,binding signal,HSF1,"1.69 fold enrichment (6-mer frequency, TF over GST control)"
same,binding signal,SPIC,"1.39 fold enrichment (6-mer frequency, TF over GST control)"
same,binding signal,ELF4,"1.39 fold enrichment (6-mer frequency, TF over GST control)"
same,binding signal,ELK4,"1.43 fold enrichment (6-mer frequency, TF over GST control)"
same,binding signal,ETV2,"1.24 fold enrichment (6-mer frequency, TF over GST control)"
same,binding signal,ELF3,"1.31 fold enrichment (6-mer frequency, TF over GST control)"
same,binding signal,CRX,"1.99 fold enrichment (6-mer frequency, TF over GST control)"
same,binding signal,ETV1,"1.31 fold enrichment (6-mer frequency, TF over GST control)"
